# ± gives the standard deviation of the averaged measurements.
# Key:
# [1] = tested on: Saccharomyces cerevisiae BY4741 SeMeCo community; assay: mean cell size (pixel area) (pixels); higher = larger cells; details: 10 µM; 24 h; SM minimal medium
# How it was run: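 Mean cell pixel area per well was measured in a four-plasmid fluorescent community of Saccharomyces cerevisiae BY4741, where every plasmid complements one auxotrophy and carries a fluorescent marker. Cells from an overnight preculture at OD600 = 1.0 were diluted to OD600 = 0.3 and dispensed at 70 µl into 384-well plates acoustically predosed with drug to a final 10 µM in SM medium. Incubation lasted 24 h, followed by paraformaldehyde fixation, automated confocal imaging and analysis in Harmony. Reported figures are averaged over 3 replicates. Same SeMeCo high-content imaging drug screen: Selleck FDA-approved drugs at 10 µM, 24 h in SM medium, 384-well plates, 3 replicates.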
# [2] = tested on: Saccharomyces cerevisiae BY4741 SeMeCo community; assay: z-score of prototroph abundance vs DMSO median; higher = larger share of this subpopulation than in DMSO controls; details: 10 µM; 24 h; SM minimal medium; subpopulation (auxotrophy): Prototroph
# How it was run: (§1)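 Scoring was based on each subpopulation's abundance, expressed as a z-score against the vehicle-well median. A Saccharomyces cerevisiae BY4741 community with four plasmids, each restoring one auxotrophy and encoding a distinct fluorescent protein, was pre-grown overnight to OD600 1.0, diluted to 0.3, and added at 70 µl to 384-well plates acoustically predosed with library drugs (10 µM final). It then grew 24 h in minimal SM medium before paraformaldehyde fixation and automated confocal microscopy, with single-auxotroph fluorescent strains setting thresholds and autofluorescence correction.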
# [3] = tested on: Saccharomyces cerevisiae BY4741 SeMeCo community; assay: z-score of subpopulation abundance vs DMSO median, subpopulation auxotrophic for M; higher = larger share of this subpopulation than in DMSO controls; details: 10 µM; 24 h; SM minimal medium; subpopulation (auxotrophy): M
# How it was run: as §1
# [4] = tested on: Saccharomyces cerevisiae BY4741 SeMeCo community; assay: z-score of subpopulation abundance vs DMSO median, subpopulation auxotrophic for L; higher = larger share of this subpopulation than in DMSO controls; details: 10 µM; 24 h; SM minimal medium; subpopulation (auxotrophy): L
# How it was run: as §1
# [5] = tested on: Saccharomyces cerevisiae BY4741 SeMeCo community; assay: z-score of subpopulation abundance vs DMSO median, subpopulation auxotrophic for U; higher = larger share of this subpopulation than in DMSO controls; details: 10 µM; 24 h; SM minimal medium; subpopulation (auxotrophy): U
# How it was run: as §1
# [6] = tested on: Saccharomyces cerevisiae BY4741 SeMeCo community; assay: z-score of subpopulation abundance vs DMSO median, subpopulation auxotrophic for H; higher = larger share of this subpopulation than in DMSO controls; details: 10 µM; 24 h; SM minimal medium; subpopulation (auxotrophy): H
# How it was run: as §1
# [7] = tested on: Saccharomyces cerevisiae BY4741 SeMeCo community; assay: z-score of subpopulation abundance vs DMSO median, subpopulation auxotrophic for LU; higher = larger share of this subpopulation than in DMSO controls; details: 10 µM; 24 h; SM minimal medium; subpopulation (auxotrophy): LU
# How it was run: as §1
# [8] = tested on: Saccharomyces cerevisiae BY4741 SeMeCo community; assay: z-score of subpopulation abundance vs DMSO median, subpopulation auxotrophic for LM; higher = larger share of this subpopulation than in DMSO controls; details: 10 µM; 24 h; SM minimal medium; subpopulation (auxotrophy): LM
# How it was run: as §1
# [9] = tested on: Saccharomyces cerevisiae BY4741 SeMeCo community; assay: z-score of subpopulation abundance vs DMSO median, subpopulation auxotrophic for HM; higher = larger share of this subpopulation than in DMSO controls; details: 10 µM; 24 h; SM minimal medium; subpopulation (auxotrophy): HM
# How it was run: as §1
# [10] = tested on: Saccharomyces cerevisiae BY4741 SeMeCo community; assay: z-score of subpopulation abundance vs DMSO median, subpopulation auxotrophic for HU; higher = larger share of this subpopulation than in DMSO controls; details: 10 µM; 24 h; SM minimal medium; subpopulation (auxotrophy): HU
# How it was run: as §1
# [11] = tested on: Saccharomyces cerevisiae BY4741 SeMeCo community; assay: z-score of subpopulation abundance vs DMSO median, subpopulation auxotrophic for UM; higher = larger share of this subpopulation than in DMSO controls; details: 10 µM; 24 h; SM minimal medium; subpopulation (auxotrophy): UM
# How it was run: as §1
# [12] = tested on: Saccharomyces cerevisiae BY4741 SeMeCo community; assay: z-score of subpopulation abundance vs DMSO median, subpopulation auxotrophic for HL; higher = larger share of this subpopulation than in DMSO controls; details: 10 µM; 24 h; SM minimal medium; subpopulation (auxotrophy): HL
# How it was run: as §1
# [13] = tested on: Saccharomyces cerevisiae BY4741 SeMeCo community; assay: z-score of subpopulation abundance vs DMSO median, subpopulation auxotrophic for HLU; higher = larger share of this subpopulation than in DMSO controls; details: 10 µM; 24 h; SM minimal medium; subpopulation (auxotrophy): HLU
# How it was run: as §1
# [14] = tested on: Saccharomyces cerevisiae BY4741 SeMeCo community; assay: z-score of subpopulation abundance vs DMSO median, subpopulation auxotrophic for HUM; higher = larger share of this subpopulation than in DMSO controls; details: 10 µM; 24 h; SM minimal medium; subpopulation (auxotrophy): HUM
# How it was run: as §1
# [15] = tested on: Saccharomyces cerevisiae BY4741 SeMeCo community; assay: z-score of subpopulation abundance vs DMSO median, subpopulation auxotrophic for LUM; higher = larger share of this subpopulation than in DMSO controls; details: 10 µM; 24 h; SM minimal medium; subpopulation (auxotrophy): LUM
# How it was run: as §1
# [16] = tested on: Saccharomyces cerevisiae BY4741 SeMeCo community; assay: z-score of subpopulation abundance vs DMSO median, subpopulation auxotrophic for HLUM; higher = larger share of this subpopulation than in DMSO controls; details: 10 µM; 24 h; SM minimal medium; subpopulation (auxotrophy): HLUM
# How it was run: as §1
SMILES,mean cell size [1],z-score of prototroph abundance [2],z-score of subpopulation abundance [3],z-score of subpopulation abundance [4],z-score of subpopulation abundance [5],z-score of subpopulation abundance [6],z-score of subpopulation abundance [7],z-score of subpopulation abundance [8],z-score of subpopulation abundance [9],z-score of subpopulation abundance [10],z-score of subpopulation abundance [11],z-score of subpopulation abundance [12],z-score of subpopulation abundance [13],z-score of subpopulation abundance [14],z-score of subpopulation abundance [15],z-score of subpopulation abundance [16]
CCC[S+]([O-])c1ccc2[nH]c(NC(=O)OC)nc2c1 (configuration not stated) [Albendazole Oxide],12.4 ± 0.35,0.33,-0.33,-0.98,0.49,-0.72,-0.51,-0.25,0.14,-0.21,0.18,-0.18,-0.31,0.36,-0.65,–
COCCCN1CCC(NC(=O)c2cc(Cl)c(N)c3c2OCC3)CC1 [Prucalopride],12.6 ± 0.1,-0.29,0.21,-0.58,–,-0.52,0.77,-0.04,0.24,0.16,0.57,-0.99,-0.6,0.36,-0.29,-0.34
OCc1ccccc1O[C@@H]1O[C@H](CO)[C@@H](O)[C@H](O)[C@H]1O [Salicin],12.4 ± 0.14,0.58,-0.14,0.38,-0.42,-0.5,-0.12,0.72,-0.68,-0.9,-0.29,-0.58,-0.13,-0.09,0.42,-0.11
Cc1onc(-c2c(F)cccc2Cl)c1C(=O)N[C@@H]1C(=O)N2[C@@H]1SC(C)(C)[C@@H]2C(=O)O [Flucloxacillin sodium],12.55 ± 0.1,-0.59,1.08,-0.25,–,-0.11,0.16,-0.65,–,-0.23,0.64,–,-0.04,0.1,-0.02,-0.68
CCCCNC(=O)NS(=O)(=O)c1ccc(C)cc1 [Tolbutamide],12.5 ± 0.33,0.43,-0.57,-0.55,0.61,-0.84,-1.03,-0.86,-0.14,-0.31,-0.16,-0.54,-0.37,-0.36,-1,0.19
OC(c1ccccc1)(c1ccccc1)C12CC[N+](CCOCc3ccccc3)(CC1)CC2 [Umeclidinium bromide],12.49 ± 0.074,0.82,-0.28,0.22,-0.23,-0.1,-0.42,–,-0.29,-0.27,-1.45,-0.7,-0.12,-0.43,-0.49,–
Nc1nc2c(ncn2COCCO)c(=O)[nH]1 [Aciclovir],12.5 ± 0.32,0.49,-0.02,1.26,-0.49,–,0.29,0.9,-0.46,-0.91,-0.79,–,-0.88,-1.32,0.25,–

# Reference: the supplement of paper PMC8975748
